# Assay outcomes: PubChem BioAssay, several laboratories
# The list is not random: actives were taken first. Their share in the collection is about 1.3%.
# 3CLpro inhibitor = SARS-CoV 3CLpro protease inhibitors, primary screen, biochemical, quenched FRET | recombinant SARS-CoV 3CLpro, quenched FRET peptide cleavage | Replicase polyprotein 1ab (Severe acute respiratory syndrome coronavirus), P0C6X7 | hit rate 0.14% among 290,000 | inhibition, % at 6 µM; in the data active means inhibition above about 12%
# BJeLR lethal = MLPCN primary cell-based screen for lethality selective to Ras in HRASV12 cells; BJeLR (HRASV12) viability, CellTiter-Glo ATP luminescence, 48 h; inhibition, % (concentration not given with the values); hit rate 0.17% among 300,000; AID 1554, 2009; in the data active means inhibition above about 50%
# PfHsp40 yeast = rescue of yeast from PfHsp40 toxicity, primary screen, S. cerevisiae, ATP luminescence; S. cerevisiae expressing PfHsp40, growth rescue; growth rescue, % at 12.5 µM; hit rate 0.68% among 340,000; in the data active means growth rescue above about 28%, passing the limit was not always enough;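 further: yeast W303a lacking pdr1 and pdr3 grown in galactose medium; growth measured after three days at 30 °C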
# Sa RN4220 lethal = growth inhibition of S. aureus RN4220, primary screen, OD600 | inhibition, % (no concentration beside the values) | AID 1259311, 2017 | hit rate 0.33% among 330,000 | 16 h; in the data active means inhibition above about 85%
# Sa ugtP lethal = growth inhibition of ugtP-null S. aureus, primary screen, RN4220 ugtP deletion, OD600 | 16 h | growth inhibition, % (concentration not given with the values) | hit rate 0.54% among 330,000 | AID 1259309, 2017; in the data active means growth inhibition above about 68%
# Hits are given with their value; - = inactive; . = no result shown; + = active, no number.
SMILES,3CLpro inhibitor,BJeLR lethal,PfHsp40 yeast,Sa RN4220 lethal,Sa ugtP lethal
C=C(C)CSc1nc2sc3c(c2c(=O)n1C1CCCCC1)CCN(C)C3,-,-,-,-,+
O=C(NC(=S)Nc1nc2c(s1)CSc1ccccc1-2)c1ccccc1,-,-,-,-,83.5
CC1CCC(C(C)C)C(OC(=O)COC(=O)c2cccn2C)C1 (stereo unspecified),-,-,-,-,-
CCCCC1NC(=S)N(C2CCCCC2)C1=O (stereo unspecified),-,-,-,-,89
C#CCOCCOCCOCCNc1nc(N2CCN(C(=O)CCCCCCCCCCNC(=O)[C@H]([C@@H](C)CC)n3cc(CCCCN=C(N)N)nn3)CC2)nc(N2CCN(C(=O)CCCCCCCCCCNC(=O)[C@H](CO)n3cc(CCCCCN)nn3)CC2)n1,.,.,-,.,.
COc1ccc(Nc2nc(-c3ccc(OC)cc3)cs2)cc1,-,-,-,-,-
CCOC(=O)C1=C(C)N(C[C@@H]2CC[C@@H](Cc3ccc4cc(OC)ccc4c3)O2)C(=O)NC1c1ccc(OC)cc1 (stereo partly specified),.,.,-,-,-
C/C(=N\NC(=O)c1ccc(F)cc1)c1ccccn1,-,106,-,.,.
CCOC(=O)/C=C/C(=O)Nc1cccc([N+](=O)[O-])c1,-,-,189,-,-
O=Nc1c(-c2c(O)[nH]c3cc(Br)ccc23)[nH]c2ccccc12,-,-,-,100,100
CCCc1ncc(C(O)c2cccc(OC)c2OC)n1C (stereo unspecified),-,-,-,-,-
CN(CCCC1CCCC1)C(=O)c1cc(COc2c(F)cccc2F)on1,-,-,-,-,-
COc1ccc(/C(C)=N/NC(=O)c2nnn(-c3nonc3N)c2-c2ccccc2)cc1,-,-,-,.,.
Cc1c(Cl)cccc1NC(=O)C1Cc2ccccc2CN1C(=O)c1ccccc1 (stereo unspecified),-,-,-,-,-
NC(=S)NN=Cc1ccc(C=NNC(N)=S)cc1,.,.,.,-,-
N[C@@H]1C[C@H]1c1ccccc1,.,.,44,.,.
Cc1nc2ccc(NC(=O)Cc3ccc4c(c3)OCCO4)cc2s1,-,-,769,-,-
Cc1cccc(Cc2cnc(N3C(=N)SC(C)C3=O)s2)c1 (stereo unspecified),-,-,-,90,-
CC[C@@H](C)[C@H](CNC)NC[C@@H](Cc1cccc2ccccc12)NCCc1cccc(C(F)(F)F)c1,-,-,-,.,.
COc1ccc(C(=O)c2no[n+]([O-])c2C(=O)c2ccc(OC)cc2)cc1,-,-,-,-,-
COC(=O)c1c(C)nsc1NC(=O)Oc1ccccc1,-,.,-,-,-
CCCCCCCCCCCCCCCC[N+](C)(C)CCl,.,.,-,.,.
Cc1ccc(N(C(=O)Nc2ccccc2)C2=NCC(C)S2)cc1 (stereo unspecified),-,-,-,-,88
O=C(NC(=S)Nc1ccc2oc(=O)ccc2c1)c1ccccc1F,-,-,-,-,-
NNC(=O)c1ccc([N+](=O)[O-])c(CS(=O)(=O)c2ccc(Cl)cc2)c1,-,-,-,-,-
SMILES,3CLpro inhibitor,BJeLR lethal,PfHsp40 yeast,Sa RN4220 lethal,Sa ugtP lethal
CN(C)/C=C1/N=C(c2ccccc2)OC1=O,-,-,-,-,-
Cc1ccc(CNC(=O)[C@]2(C)CCC[C@@]3(C)C4CC[C@@]5(C)C[C@]4(CCC32)CC5=O)cc1 (stereo partly specified),.,.,95,.,.
CCOC(=O)/C(C#N)=C1/C=C(C)c2ccccc2N1,-,-,-,.,.
O=C(/C=C/c1ccc2c(c1)OCO2)NC1CCCC1,-,-,-,-,-
COc1ccccc1C1CCN(C(=O)c2ccccc2)CC1,-,-,-,-,-
COc1cc(NC(=O)c2ccccc2)c(OC)cc1NC(=O)Cc1ccc(Br)cc1,-,-,-,.,.
COc1cccc(OCc2cc(C(=O)N3CCN(C)C(c4ccccc4)C3)no2)c1 (stereo unspecified),-,-,148.9,-,-
O=C(C=C(O)c1ccc(Cl)cc1)C(=O)NNC(=O)C(O)(c1ccccc1)c1ccccc1,.,.,-,-,95
O=C(CSc1nnc(-c2ccc3c(c2)OCO3)o1)Nc1ncc(C(F)(F)F)cc1Cl,-,-,-,-,97
COC(=O)C(O)(NC(=O)c1ccncc1)C(F)(F)F (stereo unspecified),-,-,-,84,-
Cc1ccc(C(=O)Nc2nnc(SCC(=O)N3CCCc4ccccc43)s2)cc1,-,-,-,-,-
O=C1CC(N2CCN(c3ccc(F)cc3)CC2)C(=O)N1Cc1cccs1 (stereo unspecified),-,-,-,-,-
CC(=O)c1cccc(NC(=O)CSc2ccc(-c3ccccn3)nn2)c1,-,-,-,-,-
CCC1(c2ccccc2)NC(=O)N(CC(=O)Nc2nnc(C3CC3)s2)C1=O (stereo unspecified),-,-,-,-,-
COc1cccc(CSc2nnc(-c3ccncc3)n2N)c1,-,-,45,-,-
Cc1ccc(/C=C2\SC(=S)N(C(Cc3ccccc3)C(=O)O)C2=O)cc1 (stereo unspecified),-,-,160.6,-,-
COc1ccc2c(c1)OC[C@H]1[C@H]2N2C(=O)c3cc(Br)ccc3NC(=O)[C@@]2(C)[C@H]1c1ccccc1,.,.,333,.,.
C=CCc1cc(C=NNC(=O)CSc2nnc(CCCc3ccc(OC)c(C)c3)o2)cc(OC)c1O,.,.,.,-,-
COc1ccc(C(=O)Nc2nnc(C3=COCCO3)o2)cc1,-,-,-,-,-
COc1ccc2c(c1)sc(N)[n+]2Cc1cc(C)cc2cccnc12,-,52,-,-,-
Cc1cc(/C=C2\SC(=O)N(C)C2=O)c(C)n1-c1ccc(S(N)(=O)=O)cc1,-,-,-,-,-
C#CCOCCOCCOCCNc1nc(N2CCN(C(=O)Cn3cc(CCCN=C(N)N)nn3)CC2)nc(N2CCN(C(=O)[C@H]([C@@H](C)CC)n3cc(CCCCN)nn3)CC2)n1,.,.,-,.,.
O=C(c1ccccc1)c1nn(-c2ccc(Cl)cc2)c(=O)cc1C(F)(F)F,-,-,-,94,-
COc1ccc(C(=O)Nc2ccc3ccccc3c2)c(OC)c1,-,-,60,-,-
CC12CN3CC(C)(CN(C1)C3c1ccccc1Cl)C2O (stereo unspecified),-,-,-,-,-
SMILES,3CLpro inhibitor,BJeLR lethal,PfHsp40 yeast,Sa RN4220 lethal,Sa ugtP lethal
CCOc1cc(CNCCO)cc(Br)c1OCc1ccc(Cl)cc1Cl,-,-,-,100,98
CCCCn1nc(NC(=O)c2cccs2)c2cc3cc(OC)ccc3nc21,-,-,-,-,-
COc1cccc(/C=C/C(=O)NNC(=O)CCN2CCN(Cc3ccccc3)CC2)c1,-,-,-,-,-
COc1cccc(OCc2cc(C(=O)N3CCC(c4ccncc4)CC3)no2)c1,-,-,-,-,-
CC12CCC3c4ccc(O)cc4CCC3C1CC(O)C2O (stereo unspecified),.,-,-,.,.
O=C(c1cc2nc(-c3ccc(F)cc3)cc(C(F)(F)F)n2n1)N1CCCCC1c1cccnc1 (stereo unspecified),-,-,-,-,+
O=C(NNC1=C(C(=O)C(F)(F)F)CCC1)c1ccc(Br)cc1,-,-,-,101,100
O=C(c1ccccc1F)N1CCN(c2cccc(C(F)(F)F)c2)CC1,-,-,121.5,-,-
COc1cccc(C2=Nn3c(nnc3-c3ccccc3O)SC2)c1,-,-,-,-,-
